Assay results reported in the supplement of paper PMC10981050.
Where a name gives a salt, the structure may show the parent alone.

Tested on: OCI-AML2
Assay: cell viability relative to vehicle control; higher = less cytotoxic
Conditions: 10 µM; SRSF2 genotype: P95H/wt
Method in brief: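 CRISPR-edited SRSF2 P95 mutant and isogenic wild-type clones of four leukaemia lines were screened against Selleck bioactive, kinase and epigenetic probe libraries, with identity-inconsistent compounds removed. Compounds were acoustically dispensed into 384-well plates at a single 10 µM dose, with 2000 cells in 50 µL medium per well. After 48 h, supernatant was removed and CellTiter-Glo luminescence was read. Viability was expressed as percent of the on-plate DMSO vehicle control, analysed in Genedata Screener.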

SMILES | cell viability [%]
COC(=O)C[C@](O)(CCCC(C)(C)O)C(=O)O[C@@H]1C(OC)=C[C@]23CCCN2CCc2cc4c(cc2[C@H]13)OCO4 [Homoharringtonine] | 5.52
Cc1cc(C)c(-c2csc(NC(=O)c3ccccc3)n2)c(C)c1 | 39.5
C=C1CCC[C@]2(C)C[C@]3(O)OC(=O)C(C)=C3C[C@@H]12 [Atractylenolide III] | 94.9
C[C@@H]1C[C@H]2[C@@H]3CCC4=CC(=O)C=C[C@]4(C)[C@@]3(Cl)[C@@H](O)C[C@]2(C)[C@@]1(OC(=O)c1ccco1)C(=O)CCl [Mometasone furoate] | 113
CC(=O)O[C@]1(C(C)=O)CC[C@H]2[C@@H]3CCC4=CC(=O)CCC4=C3[C@@H](c3ccc(N(C)C)cc3)C[C@@]21C [Ulipristal acetate] | 84.6

Same assay, conditions: 10 µM; SRSF2 genotype: wt/wt

SMILES | cell viability [%]
O=C(CCc1ccc(O)cc1)c1c(O)cc(O[C@@H]2O[C@H](CO)[C@@H](O)[C@H](O)[C@H]2O)cc1O [Trilobatin] | 106
CC(C)n1nc(-c2ccc3oc(N)nc3c2)c2c(N)ncnc21 | 12
COc1ccc(COc2ccc(Cc3cnc(N)nc3N)cc2OC)cc1 | 70.3
COc1cc(O)c(C(=O)Nc2nc(C(=O)NCCN(C(C)C)C(C)C)cs2)cc1OC [Acotiamide hydrochloride] | 98.7
CC(=O)N1C[C@H](O)C[C@H]1C(=O)O [Oxaceprol] | 106
C/C=C(/C)C(=O)O[C@H]1[C@@H](OC(=O)CC(C)C)c2c(ccc3ccc(=O)oc23)OC1(C)C [Praeruptorin E] | 52.9
CC(C)[C@H](O)C(=O)N[C@@H](C)C(=O)N[C@@H]1C(=O)N(C)CCc2ccccc21 | 111
O=C(O)C1=CO[C@@H](O[C@@H]2O[C@H](CO)[C@@H](O)[C@H](O)[C@H]2O)[C@@H]2C(CO)=CC[C@H]12 [Geniposidic acid] | 107
NC(=O)[C@@H]1CC[C@@H]2CN1C(=O)N2OS(=O)(=O)O [Avibactam sodium] | 101
Oc1cc(O)c2c(c1)OC(c1ccc(O)c(O)c1)C(OC1(c3ccc(O)c(O)c3)Oc3cc(O)cc(O)c3C(O)C1O)C2 (stereo not given) [Proanthocyanidins] | 101
CC(=O)OCC(=O)[C@@]1(O)[C@H](C)C[C@H]2[C@@H]3CCC4=CC(=O)C=C[C@]4(C)[C@@]3(F)[C@@H](O)C[C@@]21C [Dexamethasone acetate] | 109
CCNC1(C(N)=O)CCN(c2ncnc3c2nc(-c2ccccc2Cl)n3-c2ccc(Cl)cc2)CC1 | 93
COc1cc(Cc2cnc(N)nc2N)cc(OC)c1OC [Trimethoprim] | 101
CCOC(=O)CC(=O)N1CCSC1COc1ccccc1OC (stereo not given) [Moguisteine] | 92
O=C(O)C=CCCCCCCCO [Royal jelly acid] | 112
COc1cc2c(cc1O)CC[n+]1cc3c(OC)c(OC)ccc3cc1-2 [Jatrorrhizine chloride] | 91.4
CC(C)(C)S(=O)(=O)c1ccc2nccc(Nc3n[nH]c4ccc(F)cc34)c2c1 | 86.2
Nc1c(Br)cc(Br)cc1CN[C@H]1CC[C@H](O)CC1 [Ambroxol HCl] | 101
CN(C)CCCCC(=O)Nc1ccc(NC(=S)NC(=O)c2ccc(C(C)(C)C)cc2)cc1 [Tenovin-6] | 5.3
Nc1nc2n[nH]nc2c(=O)[nH]1 [Azaguanine-8] | 54.6

SMILES | cell viability [%]
OCCOCCN1CCN(C(c2ccccc2)c2ccc(Cl)cc2)CC1 (stereo not given) [Hydroxyzine 2HCl] | 86.1
c1cc2c(c3c1C[C@H]1c4cc5c(cc4CCN1C3)OCO5)OCO2 [Stylopine hydrochloride] | 97.5
COc1c(-c2ccc3cc(NS(C)(=O)=O)ccc3c2)cc(-n2ccc(=O)[nH]c2=O)cc1C(C)(C)C [S5402 Dasabuvir(ABT-333).cdx] | 90.5
OC[C@H]1O[C@@H](n2cnc3c(O)nc(O)nc32)[C@H](O)[C@@H]1O [Xanthosine] | 99.7
CCOc1ccccc1N=Nc1c(C)[nH]n(-c2nc(-c3ccccc3)cs2)c1=O | 97.2
Cc1ccc([C@@H]2O[C@H](CO)[C@@H](O)[C@H](O)[C@H]2O)cc1Cc1ccc(-c2ccc(F)cc2)s1 [Canagliflozin] | 97.1
O=S1(=O)CCN(CN2CCS(=O)(=O)NC2)CN1 [Taurolidine] | 97.5
CC(=O)OCC(=O)[C@@]1(O)CC[C@H]2[C@@H]3CCC4=CC(=O)CC[C@]4(C)[C@@]3(F)[C@@H](O)C[C@@]21C [Fludrocortisone acetate] | 119
CCCCC(CC)COC(=O)C=Cc1ccc(OC)cc1 (stereo not given) [Octinoxate] | 93.4
NC(=O)c1ccc(-c2nc(-c3ccc4c(c3)OCCO4)c(-c3ccccn3)[nH]2)cc1 | 96.8
Cc1cc(-c2cc(C)c(NCCCS(=O)(=O)O)c(C)c2)cc(C)c1N | 99
Cc1cn(-c2cc(NC(=O)c3ccc(C)c(Nc4nccc(-c5cnccn5)n4)c3)cc(C(F)(F)F)c2)cn1 [Radotinib] | 104
O=c1c2ccccc2oc2ccccc12 [Xanthone (Genicide)] | 96.4
Nc1nc2c(ncn2COCCO)c(=O)[nH]1 [Acyclovir (Aciclovir)] | 102
CC(=O)O[C@]1(C(C)=O)CC[C@H]2[C@@H]3C[C@H](C)C4=CC(=O)CC[C@]4(C)[C@H]3CC[C@@]21C [Medroxyprogesterone acetate] | 87.5
COC(=O)C[C@](O)(CCCC(C)(C)O)C(=O)O[C@@H]1C(OC)=C[C@]23CCCN2CCc2cc4c(cc2[C@H]13)OCO4 [Homoharringtonine] | 11.4
Cc1cc(C)c(-c2csc(NC(=O)c3ccccc3)n2)c(C)c1 | 27.5
C=C1CCC[C@]2(C)C[C@]3(O)OC(=O)C(C)=C3C[C@@H]12 [Atractylenolide III] | 106
C[C@@H]1C[C@H]2[C@@H]3CCC4=CC(=O)C=C[C@]4(C)[C@@]3(Cl)[C@@H](O)C[C@]2(C)[C@@]1(OC(=O)c1ccco1)C(=O)CCl [Mometasone furoate] | 118
CC(=O)O[C@]1(C(C)=O)CC[C@H]2[C@@H]3CCC4=CC(=O)CCC4=C3[C@@H](c3ccc(N(C)C)cc3)C[C@@]21C [Ulipristal acetate] | 89.5
